Bioassay records from PubChem.
Pol iota inh: DNA polymerase iota (human) inhibition. Pol iota fluorescent replication assay, 10 min. Potency, µM (highest dose often 115 µM), for the others: at the highest dose activity, negative = inhibition, usual class: inhibitors. 390,000 compounds, 1% hits. AID 588590
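Pol iota at 10 nM preincubated 15 min with compounds at room temperature; reaction started with fluorescent substrate, 50 nM final. Fluorescence read kinetically at 0 and 10 min; buffer-only wells as negative control.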
Pol kappa inh-1: inhibitors of human DNA polymerase kappa; purified Pol kappa, fluorescent DNA synthesis assay, 10 min; Potency, µM (highest dose often 107 µM), inactives show top-dose activity, negative = inhibition, most hits filed as inhibitors; 400,000 compounds, 0.53% hits; AID 588579; Q9UBT6; also: % is scaled to controls: 0 for no effect and ±100 for the full control effect
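Kinetic fluorescence screen: compound preincubated 15 min RT with 10 nM enzyme; 50 nM substrate (final) initiates; reads at 0/10 min.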
FEN1 inhibitor: human FEN1 inhibition; 390,000 compounds, 0.35% hits; Potency, µM (series often up to 114 µM), for the others: at the top dose activity change, negative = inhibition, hits mostly inhibitors; P39748; AID 588795; Recombinant FEN1 flap cleavage, fluorescence, 15 min; also: % is scaled to controls: 0 for no effect and ±100 for the full control effect; nearly all actives have a fitted effect of over 65% in size
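Reaction started by adding substrate (50 nM final) to 10 nM enzyme after 15 min room-temperature compound preincubation. Reads at 0 and 15 min, with data normalized and fitted to a four-parameter Hill equation.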
Pol eta inh-1: inhibitors of human DNA polymerase eta | AID 588591 | Q9Y253 | 390,000 compounds, 1.2% hits | recombinant Pol eta, fluorescent DNA replication assay | Potency, µM (doses to about 114 µM), for inactives: at the highest dose activity change, negative = inhibition, most hits filed as inhibitors; also: % is scaled to controls: 0 for no effect and ±100 for the full control effect
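Fluorescent replication assay: 50 nM final substrate added after a 15 min room-temperature compound preincubation with 10 nM enzyme. Signal taken at 0 min and again at 10 min.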
WRN inhibitor: blocks human WRN helicase. Potency, µM (doses to about 114 µM), without a hit: at the top dose activity change, negative = inhibition, actives largely listed as inhibitors. 360,000 compounds, 0.46% hits. WRN helicase unwinding, fluorescent forked duplex, kinetic; also: % is scaled to controls: 0 for no effect and ±100 for the full control effect; nearly all actives have a fitted effect of over 55% in size
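Kinetic red-fluorescence monitoring (525/598 nm) tracks WRN helicase activity after 100 nM fluorophore-quencher forked duplex and 2 mM ATP are added to 20 nM enzyme pretreated 15 min at room temperature with compound.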
Pol beta inh: blocks human DNA polymerase beta activity; P06746; Pol beta primer extension/strand displacement, fluorescence kinetic; Potency, µM (series often up to 114 µM), for the others: at the top dose activity change, negative = inhibition, usual class: inhibitors; 340,000 compounds, 1.3% hits; also: % is scaled to controls: 0 for no effect and ±100 for the full control effect
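Curves were derived by four-parameter Hill fits of normalized qHTS data. The kinetic fluorescent primer-extension read was taken at 0 and 10 min after 50 nM substrate, following a 15 min room-temperature preincubation of 10 nM enzyme with compounds.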
Pol kappa inh-2: confirmation of human DNA polymerase kappa inhibitors; Potency, µM, usual class: inhibitors; 920 compounds, 76% hits; shares compounds with Pol eta inh-1; purified Pol-kappa, fluorescent strand-displacement substrate
Pol eta inh-2: Pol eta (human) inhibition, cherry-pick confirmation; AID 720502; Potency, µM, most hits filed as inhibitors; shares compounds with Pol eta inh-1; 2,600 compounds, 64% hits; Pol eta primer extension, TAMRA/BHQ fluorescence, 10 min
* marks the source's active call; other numbers are inactive results; ? = inconclusive; · = not tested or not shown; [ ] = dose if it differs, or a comment. Sampled rows, rich in hits. Any-hit rate of the full collection: about 2.4%. Calls follow the shape of the dose curve; as a rule, active = well fitted curve in the direction sought with a large enough effect; inconclusive = small, poorly fitted or top-dose-only effect, or another doubt; inactive = no such curve, though single readings can be large; an effect the other way counts as inactive or inconclusive. Potency is read from the fitted curve at half-maximal effect.

SMILES	Pol iota inh	Pol kappa inh-1	FEN1 inhibitor	Pol eta inh-1	WRN inhibitor	Pol beta inh	Pol eta inh-2	others
Cc1ccccc1S(=O)(=O)NC(=O)C1(C)CCN1C(=O)CC(c1ccccc1)c1ccccc1 (configuration not stated)	·	·	·	·	3.7%[57.1 µM]	·	·
O=C(c1ccc2c(c1)N(Cc1ccccc1)C(=O)c1ccccc1S2(=O)=O)N1CCCCCC1	11.3%	-5.6%	5.2%	·	·	2.3%	·
COc1ccc(C2=Nn3c(nnc3-c3ccccc3Cl)SC2)cc1OC1CCCC1	-29.0%	?	-20.0%	-4.0%	·	·	·	Pol kappa inh-2=16.8*
Cc1nc(C(F)(F)F)ccc1C(=O)N1CCC(C)(C(=O)NS(=O)(=O)C2CC2)C1 (configuration not stated)	·	·	·	·	3.5%	·	·
Cc1ccc(-n2c3nc(=O)[nH]c(=O)c-3cc3cc([N+](=O)[O-])ccc32)cc1C	50.3%	-7.5%	?	20µM*	?	-7.5%	?
CN1CCN(c2ccnc(-c3ccccc3C(F)(F)F)n2)CC1	·	-10.2%[60.1 µM]	·	·	·	·	·
COc1cc(CCc2ccccc2)c(C(=O)O)c(O)c1C/C=C(/C)CCC=C(C)C	?	79.4µM*	?	31.6µM*	?	·	84.9*	Pol kappa inh-2=?
CCN(CC)C(=O)C1=C(C)N(Cc2ccc(C(C)(C)C)cc2)C(=O)C(CC(=O)NCC2CCCCC2)C1 (configuration not stated)	·	·	·	-13.5%	-9.0%	·	·
COCCCn1cc(CN2CC(N3CCN(C)CC3)CS2(=O)=O)nn1 (configuration not stated)	·	·	·	·	-0.6%	·	·
CCOC(=O)c1ccc(S(=O)(=O)N2CCN(c3nc(-c4ccccc4)nc4ccccc34)CC2)cc1	6.9%	-15.6%	-6.8%	·	·	·	·
O=C(COc1ccc(F)cc1)OCc1cc(=O)n2nc(-c3cccs3)sc2n1	?	?	-11.3%	-9.9%	·	?	·
Nc1c(C=C2C=CC(=O)C=C2)c(=O)nc2sc(CC(=O)N3CCOCC3)nn12	-25.9%	-32.3%	9.2%	?	-6.9%[11.6 µM]	34.3%	75.7*
COc1cc(C(=O)O)cc(OC)c1OCc1cc(C(=O)O)oc1C	?	-41.9%	-10.7%	3.16µM*	-13.4%	17.8µM*	47.8*	Pol kappa inh-2=42.3*
O=C1c2cc(CO)cc(O)c2C(=O)c2c(O[C@@H]3OC(CO)[C@@H](O)[C@@H](O)[C@@H]3O)cccc21 (some centres not stated)	-16.7%	-6.2%	?	3.9%	-10.9%	·	·
CC(C)(C)C(=O)Oc1ccc(S(=O)(=O)Nc2ccccc2C(=O)NCC(=O)O)cc1	·	1.2%[19.4 µM]	·	·	·	·	·
O=C1CCCC(O)=C1Sc1ccccc1C(=O)O	31.6µM*	?	?	8.91µM*	-5.5%[11.6 µM]	10µM*	60.1*
Cc1ccc(CNC(=O)CSc2nc(=O)n3ccc(C)cc3n2)cc1	·	·	·	28.2µM*	-18.7%	·	?
